The supplement of paper PMC3334620
Over roughly 33,000 sequences, “E-score (-0.5 to 0.5)” has its median near -0.013; the highest 2% begin near 0.3. The full list was thinned out, with the highest values kept by preference.

What follows are sequences tested against T1, Msn1 (UniProt P22148) (assay: PBM E-score (8-mer binding enrichment) (E-score (-0.5 to 0.5)); higher = stronger / more preferred TF binding). Details: protein concentration: 200 nM; construct: GST-full length.
T1 sequence: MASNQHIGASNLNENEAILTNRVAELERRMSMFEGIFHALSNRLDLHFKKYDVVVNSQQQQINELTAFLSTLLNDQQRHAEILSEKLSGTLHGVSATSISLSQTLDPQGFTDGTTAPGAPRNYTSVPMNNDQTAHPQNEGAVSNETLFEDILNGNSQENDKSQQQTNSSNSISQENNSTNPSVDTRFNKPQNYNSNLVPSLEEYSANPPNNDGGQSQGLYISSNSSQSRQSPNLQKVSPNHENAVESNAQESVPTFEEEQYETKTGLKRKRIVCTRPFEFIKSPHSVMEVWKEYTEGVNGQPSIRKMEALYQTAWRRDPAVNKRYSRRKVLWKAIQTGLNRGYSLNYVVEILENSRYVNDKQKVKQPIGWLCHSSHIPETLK
Description: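 Universal 'all 10-mer' protein binding microarrays (Agilent AMADID 015681) probed with GST-tagged S. cerevisiae TFs (full-length or DBD) made by in vitro transcription/translation (PURExpress), about 100-200 nM. Bound TF was detected with fluorescent anti-GST. Each ungapped 8-mer (which stands for itself and its reverse complement) is scored by the PBM enrichment score (E-score), a modified Wilcoxon-Mann-Whitney statistic from -0.5 to +0.5, computed with the Universal PBM Analysis Suite. Scale: above 0.35 generally sequence-specific binding.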

Sequence | PBM E-score
AAGTCTAC | 0.0709
CGATACCG | -0.0866
ATTCGGCC | 0.0205
CGGACAAG | 0.418
GACGCCAA | -0.157
AGATTGTG | -0.0281
ATGGACGA | 0.273
ATTTTGAA | 0.126
ATTTATAC | 0.176
ATTAAAAG | 0.156
ACCATGGG | -0.161
AACGGACG | 0.0165
GTGTCTCA | 0.286
AGCCTCCG | -0.213
GAATGACA | 0.34
TCACAAAA | 0.119
AGGGGACA | 0.386
GCACCCGC | -0.163
ACTATACC | 0.0929
ACGGACCA | 0.0706
GCATTTAC | 0.0372
TAAGACGA | -0.00272
GAAGACCA | -0.102
CACATATC | 0.0551
GGCGAAAA | 0.24

Sequence | PBM E-score
AAATGTTG | -0.0982
AGAATGTC | 0.459
AACAGCGG | -0.0502
AACGAGTC | -0.0621
ATCTGTCG | 0.0829
AAGCTGCG | 0.00828
TAAGGACA | 0.481
AGCTCACC | -0.141
CCAAATTC | 0.0869
ATTATAAA | 0.17
CTTGTACA | 0.311
CCTGCGGA | 0.00937
GCCAAAGC | -0.0464
AGACACAA | 0.332
CCGGGACA | 0.457
CACATTCA | -0.0795
ATGAGACG | -0.109
AAACCGCT | -0.0604
AAGCTCCA | -0.219
ACTCTCCG | -0.11
GCGACAAA | 0.355
ACTGTCCA | 0.0386
CCTGTCCC | 0.282
CTACTAGA | -0.0895
CAATGTAG | -0.109

Sequence | PBM E-score
CGCGACAA | 0.304
AAGGACGA | 0.0414
ACATTCAA | 0.134
ATCTGTCC | 0.387
ACGTCGCT | -0.211
GGGTACAA | 0.198
CGGACAGC | 0.182
AGCTGGAG | -0.251
CTTGTCAC | 0.296
TACAAAAA | 0.264
GGACAAGA | 0.458
ATACTAGA | 0.125
GTCGCGAA | 0.141
AAGACAAC | 0.221
AGAACTGA | 0.0524
CGTGGACC | -0.0578
AATTAGCG | 0.0486
TACACTGA | 0.0723
ATATGTTA | -0.0436
AATTGTTC | 0.245
GCCAGTCA | -0.117
GCGACAAC | 0.167
TAAAGACA | 0.356
ATTATGTA | 0.149
AGTGTCTG | 0.154

Sequence | PBM E-score
CACAGACC | 0.0741
CGGGTTGA | -0.255
GAGGACTA | 0.0516
ACAATCTA | 0.0825
AGCGGACG | 0.0534
AGTCCCAA | 0.17
TGTCATAA | 0.397
AATAGGAC | 0.387
CAACTATG | 0.161
CGGACAAC | 0.369
CCATTAAC | 0.139
GTATGTTA | 0.0222
CGGACGGA | -0.00604
ATTGGTAA | 0.00511
AATAATAA | 0.132
GGTCGCAA | -0.11
ATTGTCAG | 0.218
CGCTGACG | -0.24
GCACATAC | -0.162
ATTTGCGC | 0.104
ACGGACTC | 0.00234
CACATATA | 0.0314
ATTTGTTG | 0.177
CCATATTA | 0.21
AAAAAGTC | 0.418

Sequence | PBM E-score
CTGTACCC | -0.0861
AAACAGGG | 0.09
ACTAGCGA | 0.0418
AACATGTC | 0.401
AGTGAGGA | -0.0425
ATACCATA | 0.0438
ATTGTCCA | 0.466
CAGCACAG | 0.00522
GCTGCGCC | -0.192
AGACAAAA | 0.437
AACAAATA | 0.211
TACACATA | 0.0567
ACTTAGCG | 0.074
TTAGACAA | 0.394
TAACATAA | 0.214
TGAAGACA | 0.328
ATAGCATG | -0.207
ACAAAAAT | 0.372
CTCAGACA | 0.317
CGGTTAGA | -0.22
TGGGACAA | 0.471
GTGAGAGA | -0.0903
AGTACCAA | 0.175
GTCCTTAA | 0.433
CAACGACA | 0.307

Sequence | PBM E-score
AGCCTCAC | -0.223
AGGGCCAT | -0.246
ACACGGAC | 0.32
CTGAGACC | -0.18
AATCTGGT | 0.0578
AACAAGAC | 0.135
TGGGGACA | 0.433
CCTTTCGC | -0.146
CCAAATCG | -0.101
CAGCAAAA | 0.0953
CTTGTCCC | 0.47
CTCTACGA | 0.0394
CAGAATAC | 0.0673
CGACATAG | 0.15
ACACCTAC | -0.04
AAAGGACC | -0.105
CGCTAGGA | -0.0538
ACGGACAC | 0.344
ATAGTTTG | 0.274
TATAGACA | 0.405
TCGGACAA | 0.457
ATGTCACG | 0.31
AAGGACCC | -0.0634
CACAAAAC | 0.0522
ACGGCCGT | -0.204

Sequence | PBM E-score
GCCTATAA | 0.0368
AGTCCTGC | 0.0243
GCCTTTCA | -0.179
CCAAATTA | 0.193
ACCGCGCC | -0.168
GGTTTGTA | 0.0228
ATACAAAC | 0.125
CTTTTGTA | 0.3
AAAAAATG | 0.287
TAGTTTGA | 0.113
CTAATGTA | 0.143
ACTGTCCC | 0.127
CCAGGACG | 0.109
GACACACC | 0.235
TAATGGAA | 0.151
AACTTGAA | 0.101
CATATTCC | 0.0363
GACATGTA | 0.424
CCCGACAA | 0.329
GAGTCCAA | -0.0901
AAAACCAG | 0.152
GCATCACA | -0.0397
